Test [1] in a line: ATG_GLI_CIS: Attagene CIS-FACTORIAL HepG2 Assay for human Zinc Finger Protein GLI1 (AID 2282945). As to conditions: HepG2, Attagene cis-factorial reporter mRNA, GLI element; actives raise or lower the signal. In a few lines:
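HepG2 cells transiently transfected with cis-promoter multiplexed reporter units report endogenous transcription factor activity. After 24 h chemical exposure, reporter mRNA was quantified by RT-PCR, 6-FAM labelling, HpaI digestion and capillary electrophoresis, with bidirectional fitting against DMSO.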

Test [2] addresses Bile acid receptor (Homo sapiens) (UniProt Q96RI1). Briefly: ATG_IR1_CIS: Attagene CIS-FACTORIAL HepG2 Assay for human Nuclear Receptor Subfamily 1 Group H Member 4 (NR1H4), IR1 submotif (AID 2282946). As to conditions: IR1 reporter transcription, actives raise or lower the signal. In a few lines: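 Transient MRTU transfection, HepG2; 24 h dosing; RNA → RT-PCR → 6-FAM primer extension → HpaI digest → capillary electrophoresis fluorescence. Gain/loss of signal fitted relative to DMSO.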

Test [3] is described as follows: ATG_GRE_CIS: Attagene CIS-FACTORIAL HepG2 Assay for human Glucocorticoid Response Elements (GRE) (AID 2282947). As to conditions: HepG2 GRE cis-reporter, Attagene multiplex mRNA; actives raise or lower the signal. The procedure, abridged:
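Following 24 h chemical exposure of transiently transfected HepG2 cells, total RNA was reverse-transcribed and reporter cDNA amplified, fluorescently labelled and sized by capillary electrophoresis. Signal gain or loss was fitted relative to DMSO vehicle.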

Test [4] is described as follows: ATG_ISRE_CIS: Attagene CIS-FACTORIAL HepG2 Assay for human Interferon Regulatory Factor 1 (IRF1) binding to an Interferon-Stimulated Response Element (ISRE) (AID 2282948). As to conditions: HepG2 ISRE cis-reporter (Attagene), mRNA transcription readout; actives raise or lower the signal. The procedure, abridged: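 Transiently transfected HepG2 cells carrying cis-element reporter units, dosed 24 hours. Reporter mRNA quantified by RT-PCR, fluorescent primer extension, HpaI digestion and capillary electrophoresis. Bidirectional fitting relative to DMSO.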

Test [5] is described as follows: ATG_M_32_CIS: Attagene CIS-FACTORIAL HepG2 Assay for M32 Transcription Factor (Internal Marker) (AID 2282949).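 Also: background control marker of the multiplexed CIS panel rather than a real target.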 As to conditions: HepG2 Attagene cis-factorial M32 reporter, mRNA; actives raise or lower the signal. In a few lines:
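HepG2 cells transiently transfected with multiplexed cis-regulated reporter units, dosed 24 h. Reporter mRNA quantified by RT-PCR, 6-FAM labelling, HpaI digestion and capillary electrophoresis; bidirectional fit vs DMSO.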

The target in test [6] is Hypoxia-inducible factor 1-alpha (Homo sapiens) (UniProt Q16665). Briefly: ATG_HIF1a_CIS: Attagene CIS-FACTORIAL HepG2 Assay for human Hypoxia Inducible Factor 1 (HIF1A) (AID 2282951). As to conditions: HepG2 Attagene cis-factorial HIF1a reporter transcription; actives raise or lower the signal. In a few lines:
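Endogenous-TF cis reporter readout, human HepG2 cells, 24 h incubation; mRNA detected via RT-PCR and capillary electrophoresis fluorescence; DMSO-normalised bidirectional fitting.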

In test [7] the target is Hepatocyte nuclear factor 6 (Homo sapiens) (UniProt Q9UBC0). Briefly: ATG_HNF6_CIS: Attagene CIS-FACTORIAL HepG2 Assay for human Hepatocyte Nuclear Factor 6 (HNF6) (AID 2282952). As to conditions: HepG2 Attagene cis-factorial HNF6 reporter transcription; actives raise or lower the signal. The procedure, abridged: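 Multiplexed mRNA reporter assay in transfected HepG2; 24 h dosing; RT-PCR plus capillary electrophoresis fluorescence; DMSO-referenced bidirectional curve fitting.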

Test [8] addresses Heat shock factor protein 1 (Homo sapiens) (UniProt Q00613). In words: ATG_HSE_CIS: Attagene CIS-FACTORIAL HepG2 Assay for human Heat Shock Transcription Factor 1 (HSE) (AID 2282953). As to conditions: HepG2 HSE cis-reporter, Attagene RNA transcription; actives raise or lower the signal. The procedure, abridged:
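HepG2 cells transiently transfected with multiple reporter transcription units under cis-regulatory promoter control, measuring endogenous transcription factor activity. After 24 h chemical exposure, reporter mRNA quantified by RT-PCR, fluorescent labelling, HpaI digestion and capillary electrophoresis; bidirectional fit versus DMSO.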

Test [9] can be described thus: ATG_MRE_CIS: Attagene CIS-FACTORIAL HepG2 Assay for human Metal Responsive Element (MRE) (AID 2282954). As to conditions: HepG2 MRE cis-reporter transcription, Attagene multiplex; actives raise or lower the signal. The procedure, abridged:
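Step one: transfect HepG2 with cis-regulated reporter units. Step two: dose 24 h. Step three: isolate RNA, RT-PCR, 6-FAM label, HpaI digest, capillary electrophoresis. Fit bidirectionally to DMSO.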

Test [10] can be described thus: ATG_PBREM_CIS: Attagene CIS-FACTORIAL HepG2 Assay for human Phenobarbital-responsive Enhancer Module (PBREM) (AID 2282955). As to conditions: HepG2 PBREM cis-reporter, Attagene multiplexed transcription; actives raise or lower the signal. The procedure, abridged:
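Readout: reporter mRNA, fluorescent RT-PCR fragments separated by capillary electrophoresis. System: HepG2 transiently transfected with cis-regulated reporter units. Exposure: 24 h. Analysis: bidirectional, DMSO baseline.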

Test [11] concerns the target Paired box protein Pax-6 (Homo sapiens) (UniProt P26367). In words: ATG_Pax6_CIS: Attagene CIS-FACTORIAL HepG2 Assay for human Paired Box 6 (PAX6) (AID 2282956). As to conditions: HepG2 CIS-FACTORIAL PAX6 reporter transcription, RNA readout; actives raise or lower the signal. In a few lines:
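HepG2 cells transiently transfected with cis-promoter-driven multiplexed reporter units sensing endogenous transcription factor activity; 24 h chemical exposure. Reporter mRNA quantified by RT-PCR, 6-FAM labelling, HpaI digestion and capillary electrophoresis; bidirectional fit versus DMSO baseline.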

Test [12] can be described thus: ATG_PXRE_CIS: Attagene CIS-FACTORIAL HepG2 Assay for human Pregnane X Receptor Element (PXRE) (AID 2282957). As to conditions: HepG2 Attagene CIS-FACTORIAL PXRE reporter, mRNA; actives raise or lower the signal. In a few lines: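 Cells: HepG2, transiently transfected reporter units under cis promoter control. Exposure: 24 h. Detection: reporter mRNA via RT-PCR/CE fluorescence; bidirectional fitting, DMSO-referenced.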

A short description of test [13]: ATG_PPRE_CIS: Attagene CIS-FACTORIAL HepG2 Assay for human Peroxisome Proliferator-activated Response Element (PPRE) (AID 2282958). As to conditions: HepG2 PPRE cis-element reporter, Attagene transcription factor profiling; actives raise or lower the signal. The procedure, abridged: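 After human HepG2 hepatoma cells were transiently transfected with cis-promoter reporter constructs, they were exposed to test chemicals for 24 hours. Reporter RNA was then reverse-transcribed, PCR-amplified, FAM-labeled, HpaI-digested and quantified by capillary electrophoresis.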

Test [14] in a line: ATG_RORE_CIS: Attagene CIS-FACTORIAL HepG2 Assay for human RAR-related Orphan Receptor Element (RORE) (AID 2282959). As to conditions: HepG2 Attagene cis-factorial RORE reporter, mRNA; actives raise or lower the signal. In a few lines: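 Measured here: transcript induction of a cis-regulated reporter in HepG2 cells transiently transfected via FuGene 6. After 24 h, RNA was processed by RT-PCR and fluorescent capillary electrophoresis; DMSO defined baseline activity.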

A short description of test [15]: ATG_Sox_CIS: Attagene CIS-FACTORIAL HepG2 Assay for human SRY-box transcription factor (SOX) (AID 2282960). As to conditions: HepG2 Attagene cis-factorial SOX reporter, mRNA; actives raise or lower the signal. In a few lines:
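Using transiently transfected HepG2 cells, reporter transcription driven by cis elements was assessed 24 h after dosing. Signal was fluorescence of capillary-separated RT-PCR products, with DMSO defining baseline activity.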

The target of test [16] is Transcription factor Sp1 (Homo sapiens) (UniProt P08047). In words: ATG_Sp1_CIS: Attagene CIS-FACTORIAL HepG2 Assay for human Specificity Protein 1 (Sp1) (AID 2282961). As to conditions: HepG2 Sp1 cis-reporter transcription, actives raise or lower the signal. In a few lines:
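After transient transfection of HepG2 cells with cis-promoter reporter units and 24 h chemical treatment, reporter transcripts were quantified by RT-PCR and capillary electrophoresis fluorescence. Gain- and loss-of-signal fitted against DMSO.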

The nature of test [17]: ATG_SREBP_CIS: Attagene CIS-FACTORIAL HepG2 Assay for human Sterol Regulatory Element Binding (SREBP) (AID 2282962). As to conditions: HepG2 Attagene cis-factorial SREBP reporter, mRNA; actives raise or lower the signal. The procedure, abridged: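 HepG2 cells transiently transfected with multiplexed cis-promoter reporter units sensing endogenous transcription factors; reporter mRNA measured 24 h after dosing by RT-PCR, 6-FAM labeling, HpaI digestion and capillary electrophoresis. Bidirectional fit versus DMSO.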

The target of test [18] is Signal transducer and activator of transcription 3 (Homo sapiens) (UniProt P40763). Briefly: ATG_STAT3_CIS: Attagene CIS-FACTORIAL HepG2 Assay for human Signal Transducer and Activator of Transcription 3 (STAT3) (AID 2282963). As to conditions: HepG2, Attagene cis-factorial STAT3 reporter transcription; actives raise or lower the signal. In a few lines:
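Transcript-level reporter assay. HepG2 transient MRTU transfection, 24 h exposure, fluorescence detection after RT-PCR and CE; DMSO baseline.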

Test [19] in a line: ATG_TA_CIS: Attagene CIS-FACTORIAL HepG2 Assay for human TA Basal Promoter (AID 2282964). As to conditions: HepG2 Attagene CIS-factorial TA basal promoter reporter; actives raise or lower the signal. The procedure, abridged: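 HepG2 cells transiently transfected with multiplexed cis-promoter reporter units, dosed 24 h. Reporter mRNA measured by RT-PCR, 6-FAM labelling, HpaI digestion and capillary electrophoresis; bidirectional fit versus DMSO baseline, serving as background control.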

Test [20] in a line: ATG_M_06_CIS: Attagene CIS-FACTORIAL HepG2 Assay for M06 Transcription Factor (Internal Marker) (AID 2282950). As to conditions: HepG2 Attagene CIS-FACTORIAL M06 internal marker reporter; actives raise or lower the signal. In a few lines:
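HepG2 cells transiently transfected with cis-regulated multiple reporter transcription units were exposed to chemical for 24 h; reporter mRNA was quantified by RT-PCR, 6-FAM primer labelling, HpaI digestion and capillary electrophoresis, fitted bidirectionally against DMSO.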

The source of these data is PubChem BioAssay (EPA / NIEHS).

Activity calls are given as the source filed them. The calls were made as follows: active = hit-call score of the fitted dose curve at least 0.9, where 1 is the maximum; inactive = score below 0.9.

Sequence of Paired box protein Pax-6 (Homo sapiens) (P26367 whole entry, looked up): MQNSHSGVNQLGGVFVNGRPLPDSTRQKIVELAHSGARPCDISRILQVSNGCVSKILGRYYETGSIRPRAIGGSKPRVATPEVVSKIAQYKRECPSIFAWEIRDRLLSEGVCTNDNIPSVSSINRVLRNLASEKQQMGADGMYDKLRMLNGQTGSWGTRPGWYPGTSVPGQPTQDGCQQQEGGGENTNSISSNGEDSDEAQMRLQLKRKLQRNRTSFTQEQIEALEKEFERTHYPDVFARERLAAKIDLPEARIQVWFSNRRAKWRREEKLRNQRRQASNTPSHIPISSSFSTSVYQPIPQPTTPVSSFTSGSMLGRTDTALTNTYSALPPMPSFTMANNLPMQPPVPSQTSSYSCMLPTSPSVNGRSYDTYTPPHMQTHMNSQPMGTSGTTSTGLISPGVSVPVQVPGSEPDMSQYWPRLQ
Sequence of Hypoxia-inducible factor 1-alpha (Homo sapiens) (Q16665 whole entry, looked up): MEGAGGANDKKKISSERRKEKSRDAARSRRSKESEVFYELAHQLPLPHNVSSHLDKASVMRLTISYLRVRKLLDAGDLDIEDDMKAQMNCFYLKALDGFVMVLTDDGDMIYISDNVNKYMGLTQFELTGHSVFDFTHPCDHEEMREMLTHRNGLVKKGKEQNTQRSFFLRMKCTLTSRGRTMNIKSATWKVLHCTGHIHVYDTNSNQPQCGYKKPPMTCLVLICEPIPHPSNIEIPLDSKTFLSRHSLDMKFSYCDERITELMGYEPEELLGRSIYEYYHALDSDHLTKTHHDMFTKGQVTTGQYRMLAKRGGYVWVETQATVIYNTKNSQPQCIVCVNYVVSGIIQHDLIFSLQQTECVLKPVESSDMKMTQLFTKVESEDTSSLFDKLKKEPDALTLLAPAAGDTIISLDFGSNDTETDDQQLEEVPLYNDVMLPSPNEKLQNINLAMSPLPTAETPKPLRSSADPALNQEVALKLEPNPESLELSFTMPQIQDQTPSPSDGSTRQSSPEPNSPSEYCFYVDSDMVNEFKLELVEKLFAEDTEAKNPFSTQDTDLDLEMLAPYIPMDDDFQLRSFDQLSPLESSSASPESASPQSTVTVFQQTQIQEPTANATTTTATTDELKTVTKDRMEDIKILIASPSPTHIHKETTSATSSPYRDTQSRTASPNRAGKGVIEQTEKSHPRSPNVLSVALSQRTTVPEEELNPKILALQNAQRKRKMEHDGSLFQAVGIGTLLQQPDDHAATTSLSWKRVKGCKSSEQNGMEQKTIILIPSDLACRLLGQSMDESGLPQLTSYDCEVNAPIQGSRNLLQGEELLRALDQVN
Sequence of Hepatocyte nuclear factor 6 (Homo sapiens) (Q9UBC0 whole entry, looked up): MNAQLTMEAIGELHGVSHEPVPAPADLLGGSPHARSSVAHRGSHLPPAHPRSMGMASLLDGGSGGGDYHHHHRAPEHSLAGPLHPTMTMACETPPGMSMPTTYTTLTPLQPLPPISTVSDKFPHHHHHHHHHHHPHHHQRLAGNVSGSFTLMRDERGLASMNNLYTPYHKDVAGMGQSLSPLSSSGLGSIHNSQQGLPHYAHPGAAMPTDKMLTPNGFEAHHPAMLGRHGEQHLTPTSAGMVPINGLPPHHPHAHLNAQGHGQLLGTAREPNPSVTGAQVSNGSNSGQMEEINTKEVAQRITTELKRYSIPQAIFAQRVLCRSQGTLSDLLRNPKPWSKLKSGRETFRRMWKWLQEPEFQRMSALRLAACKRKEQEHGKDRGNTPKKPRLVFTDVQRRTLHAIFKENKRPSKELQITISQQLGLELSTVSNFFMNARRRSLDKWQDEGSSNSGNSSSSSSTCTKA
Sequence of Heat shock factor protein 1 (Homo sapiens) (Q00613 whole entry, looked up): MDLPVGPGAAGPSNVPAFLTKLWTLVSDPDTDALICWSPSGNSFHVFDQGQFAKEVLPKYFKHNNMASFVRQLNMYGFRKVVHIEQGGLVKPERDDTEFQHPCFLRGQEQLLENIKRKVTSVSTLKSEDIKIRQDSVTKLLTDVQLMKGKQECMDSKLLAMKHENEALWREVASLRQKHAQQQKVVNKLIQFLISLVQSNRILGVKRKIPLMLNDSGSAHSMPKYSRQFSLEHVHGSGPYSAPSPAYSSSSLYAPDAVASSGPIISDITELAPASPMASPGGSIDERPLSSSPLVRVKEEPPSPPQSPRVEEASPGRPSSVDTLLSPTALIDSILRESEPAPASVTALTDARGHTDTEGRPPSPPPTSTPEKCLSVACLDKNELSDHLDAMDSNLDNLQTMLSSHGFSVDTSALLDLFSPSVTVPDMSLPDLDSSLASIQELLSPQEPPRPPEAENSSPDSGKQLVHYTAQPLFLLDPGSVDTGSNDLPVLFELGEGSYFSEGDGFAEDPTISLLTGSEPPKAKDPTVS
Sequence of Transcription factor Sp1 (Homo sapiens) (P08047 whole entry, looked up): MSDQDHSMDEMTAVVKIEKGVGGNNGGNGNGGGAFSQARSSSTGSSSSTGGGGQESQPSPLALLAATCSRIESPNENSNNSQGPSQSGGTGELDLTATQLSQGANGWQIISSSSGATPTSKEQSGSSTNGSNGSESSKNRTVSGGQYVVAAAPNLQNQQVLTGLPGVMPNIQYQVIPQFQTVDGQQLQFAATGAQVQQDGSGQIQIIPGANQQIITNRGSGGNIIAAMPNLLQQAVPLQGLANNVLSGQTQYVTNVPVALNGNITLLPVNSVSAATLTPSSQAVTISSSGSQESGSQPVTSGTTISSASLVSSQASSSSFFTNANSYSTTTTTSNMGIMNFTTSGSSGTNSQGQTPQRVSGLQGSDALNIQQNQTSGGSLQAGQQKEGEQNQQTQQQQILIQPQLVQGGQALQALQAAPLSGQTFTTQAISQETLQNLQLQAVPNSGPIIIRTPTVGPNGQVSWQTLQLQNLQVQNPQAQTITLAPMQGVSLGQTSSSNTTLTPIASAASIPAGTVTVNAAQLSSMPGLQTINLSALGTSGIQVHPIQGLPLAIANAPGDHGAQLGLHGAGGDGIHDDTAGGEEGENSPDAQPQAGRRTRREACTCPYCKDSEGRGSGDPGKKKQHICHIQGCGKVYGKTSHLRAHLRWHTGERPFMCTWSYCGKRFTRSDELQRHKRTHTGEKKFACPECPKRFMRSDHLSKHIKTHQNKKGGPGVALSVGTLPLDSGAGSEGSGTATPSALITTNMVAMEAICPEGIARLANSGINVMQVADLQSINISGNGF
Sequence of Signal transducer and activator of transcription 3 (Homo sapiens) (P40763 whole entry, looked up): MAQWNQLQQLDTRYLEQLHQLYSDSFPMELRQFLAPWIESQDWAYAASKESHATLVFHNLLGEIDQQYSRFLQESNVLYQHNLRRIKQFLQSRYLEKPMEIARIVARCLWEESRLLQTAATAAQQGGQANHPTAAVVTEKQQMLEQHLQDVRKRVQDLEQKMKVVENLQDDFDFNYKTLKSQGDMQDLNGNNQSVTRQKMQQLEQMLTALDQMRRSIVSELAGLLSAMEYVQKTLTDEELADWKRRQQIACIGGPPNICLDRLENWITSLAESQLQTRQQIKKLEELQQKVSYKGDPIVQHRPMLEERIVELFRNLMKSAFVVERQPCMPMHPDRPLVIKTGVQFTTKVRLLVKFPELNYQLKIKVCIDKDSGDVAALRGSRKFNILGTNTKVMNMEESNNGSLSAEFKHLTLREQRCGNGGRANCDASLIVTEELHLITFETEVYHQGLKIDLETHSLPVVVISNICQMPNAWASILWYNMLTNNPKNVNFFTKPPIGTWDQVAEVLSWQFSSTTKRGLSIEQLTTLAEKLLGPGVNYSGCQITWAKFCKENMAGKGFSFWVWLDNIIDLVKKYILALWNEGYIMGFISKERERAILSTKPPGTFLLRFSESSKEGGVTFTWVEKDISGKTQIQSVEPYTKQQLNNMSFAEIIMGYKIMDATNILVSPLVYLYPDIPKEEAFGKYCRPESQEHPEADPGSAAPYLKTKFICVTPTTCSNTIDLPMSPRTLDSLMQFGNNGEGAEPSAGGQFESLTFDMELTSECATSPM
Sequence of Bile acid receptor (Homo sapiens) (Q96RI1 whole entry, looked up): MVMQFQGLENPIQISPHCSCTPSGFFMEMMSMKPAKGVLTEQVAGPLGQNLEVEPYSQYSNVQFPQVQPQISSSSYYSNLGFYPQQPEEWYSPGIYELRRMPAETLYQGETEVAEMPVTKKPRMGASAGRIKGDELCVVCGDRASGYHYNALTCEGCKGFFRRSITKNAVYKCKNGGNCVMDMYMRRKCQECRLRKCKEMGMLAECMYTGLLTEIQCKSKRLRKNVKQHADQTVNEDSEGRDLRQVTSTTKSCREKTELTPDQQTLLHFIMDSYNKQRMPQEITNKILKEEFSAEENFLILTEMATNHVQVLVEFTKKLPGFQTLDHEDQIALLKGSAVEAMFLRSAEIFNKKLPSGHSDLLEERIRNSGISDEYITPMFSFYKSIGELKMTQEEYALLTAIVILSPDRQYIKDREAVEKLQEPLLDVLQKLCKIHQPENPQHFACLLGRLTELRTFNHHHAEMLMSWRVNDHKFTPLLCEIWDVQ

`CN1CCN(c2ccccc2/C=C2\SCCN(c3ccc(Cl)c(Cl)c3)C2=O)CC1`: the outcome in test [1], in test [2], in test [3], in test [4], in test [5] and in test [6] was inactive. Also, the compound was called inactive in test [7], in [8], in test [9], in test [10], in test [11] and in test [13]. The call in test [14], in test [15], in test [16], in test [18] and in test [19] was inactive. Besides, the AC50 (usually the midpoint of the concentration-response curve, whichever way the signal moves) is 2.88 µM (active) in test [12] and 5.37 µM (active) in test [17].

Consider `CCCCCCCC(=O)O`, for which the result in test [1], in test [3], in test [4], in test [5], in test [20] and in test [6] was inactive. Also, the result in test [7], in [8], in [9], in [10], in [11] and in test [12] was inactive. Further, the compound was called inactive in test [14], in test [15], in test [16], in test [17], in [18] and in [19].

With `CC(C)CCCCCCOC(=O)CCCCC(=O)OCCCCCCC(C)C`, the compound was classed as inactive in test [1], in test [2], in test [3], in test [4], in test [5] and in [6]. Besides, the compound was called inactive in test [7], in test [8], in test [9], in test [11], in test [13] and in test [15]. The compound was called inactive in test [16], in [17], in [18] and in test [19]. The AC50 in test [12] is 100 µM (active).
